Source: PubChem (National Center for Advancing Translational Sciences (NCATS))
Rows were chosen to be rich in hits. Some 1.3% of all compounds tested hit in one or more screens of this group.
BRCA1 expr up = BRCA1 expression activation | actives 1.1% (n = 380,000) | Potency, µM (series often up to 46.1 µM), without a hit: top-dose activation, usual class: activators | MCF7-BRCA1-FFLuc reporter, luminescence, 48 h; response scale: scaled: vehicle 0%, 10 µM genistein 100%; also: potency is read from the fitted curve at half-maximal effect; nearly all actives have a fitted effect of over 80% in size
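48 h compound treatment of MCF7-BRCA1-FFLuc cells (phenol-red free MEM, 37 °C), then 15 min with luciferase substrate and luminescence imaging.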
PKM2 activator = increases activity of human pyruvate kinase M2. purified PKM2, Kinase-Glo ATP luminescence, activation; response scale: 0% is enzyme alone, no compound. P14618. Potency, µM (series often up to 57.5 µM), without a hit: at the highest dose activation, usual class: activators. actives 0.34% (n = 260,000); also: potency is read from the fitted curve at half-maximal effect; % is scaled to controls: 0 for no effect and ±100 for the full control effect; nearly all actives have a fitted effect of over 55% in size
Target sequence (P14618 whole entry, looked up): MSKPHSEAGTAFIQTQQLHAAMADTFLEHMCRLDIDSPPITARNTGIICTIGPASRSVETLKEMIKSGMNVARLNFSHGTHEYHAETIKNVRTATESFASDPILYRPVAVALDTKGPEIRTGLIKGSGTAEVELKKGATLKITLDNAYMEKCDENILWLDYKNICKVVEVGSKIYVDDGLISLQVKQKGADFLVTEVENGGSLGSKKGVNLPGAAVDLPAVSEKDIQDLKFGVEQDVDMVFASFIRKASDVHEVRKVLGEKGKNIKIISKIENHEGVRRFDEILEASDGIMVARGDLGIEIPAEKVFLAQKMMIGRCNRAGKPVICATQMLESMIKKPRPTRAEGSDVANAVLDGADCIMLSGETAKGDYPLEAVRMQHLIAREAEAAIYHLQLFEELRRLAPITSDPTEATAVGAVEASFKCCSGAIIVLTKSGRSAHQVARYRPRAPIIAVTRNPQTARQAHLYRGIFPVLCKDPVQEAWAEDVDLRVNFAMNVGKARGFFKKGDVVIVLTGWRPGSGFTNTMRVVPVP
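ATP formation by purified human PK-M2, quantified via coupled luciferase luminescence after 1 h at room temperature with 0.1 mM ADP and 0.5 mM PEP final.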
a7 integrin act = integrin-mediated muscular dystrophy alleviation activation | Potency, µM (series often up to 38.3 µM), for inactives: top-dose activation, most hits filed as activators | alpha7betagal myoblasts, beta-gal FDG fluorescence, 48 h | actives 0.064% (n = 350,000);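 also: potency is read from the fitted curve at half-maximal effect; 100% = response of the positive control SU9516; nearly all actives have a fitted effect of over 60% in size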
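alpha7betagal+/- myoblasts (passage 13, 250/well) treated 48 h at 37C with compounds at 1:260 dilution of DMSO stock. Lysed, then beta-galactosidase activity read as FDG fluorescence (ex 480/em 540) after 30 min, with pre-read for autofluorescence.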
IL-2 act = activators of IL-2 | IL-2 activation reporter assay, cell-based qHTS; stimulated with anti-CD3/CD4/CD28 beads; in transgenic mouse T cells | activation, % (series mostly up to about 46 µM) | actives 0.065% (n = 360,000); in the data active = activation above about 50%; inconclusive = mostly about 30% to 49%; also: 0% is about no effect
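EGFP and DsRed fluorescence is measured by plate cytometry in unstimulated transgenic mouse T cells exposed to compound for 60 minutes, then stimulated 18 hours at 37 degrees C with anti-CD3/anti-CD4 beads plus anti-CD28.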
Anesthetic bind = candidate novel general anesthetic via apoferritin binding | P02791 | apoferritin/1-aminoanthracene competitive binding, fluorescence | Potency, µM (top dose mostly 77.5 µM), inactives show top-dose activity change, negative = displacement, actives largely listed as inhibitors | actives 0.074% (n = 350,000) | AID 485281; also: potency is read from the fitted curve at half-maximal effect; % is scaled to controls: 0 for no effect and ±100 for the full control effect; nearly all actives have a fitted effect of over 20% in size
Target sequence (P02791 2-175 limits assumed): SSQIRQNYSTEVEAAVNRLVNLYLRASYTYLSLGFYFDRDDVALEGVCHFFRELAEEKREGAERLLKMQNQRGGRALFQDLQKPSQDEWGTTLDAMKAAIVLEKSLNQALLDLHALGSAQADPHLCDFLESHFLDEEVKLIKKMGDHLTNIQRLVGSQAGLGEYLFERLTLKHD
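Read-out: endpoint 1-AMA fluorescence, excitation 380 nm and emission 535 nm, after compounds sit 10 min at room temperature with 10 uM horse-spleen apoferritin in 50% saturated 1-AMA/PBS. Values come from four-parameter Hill fits.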
An asterisk follows results filed as active; ? = inconclusive; . = no result shown; [ ] = another dose, or the depositor's remark. Unless noted, calls follow the shape of the dose curve; as a rule, active = well fitted curve in the direction sought with a large enough effect; inconclusive = small, poorly fitted or top-dose-only effect, or another doubt; inactive = no such curve, though single readings can be large; an effect the other way counts as inactive or inconclusive.

SMILES | BRCA1 expr up | PKM2 activator | a7 integrin act | IL-2 act | Anesthetic bind
NC1(C(=O)O)CCc2cc(P(=O)(O)O)ccc21 (stereo not given) | . | . | . | . | -18%
Cc1ccc(NC(=O)/C(C#N)=C/c2cccs2)c(C)c1 | 4µM* | 2% | -5% | 0 | 13%
Clc1ccccc1Cn1nnc2c(N3CCCC3)ncnc21 | -1% | 16µM* | 0% | -1 | -21%
Cc1ccc(S(=O)(=O)CC(=O)c2ccccc2)cc1 | 26% | 2% | -13% | -4 | -18%
O=S(=O)(Nc1ccc(-n2cccc2)cc1)c1ccccc1 | -4% | 16µM* | 15% | -4 | -9%
Cc1cc(N/N=C/c2ccncc2)nc2ccccc12 | 5.6µM* | 22% | ? | -1 | -16%
COc1ccc(/C=C/C(=O)Nc2cc(C)on2)cc1 | 4.5µM* | -15% | 20% | -1 | 36%
Cn1cnnc1SCC(=O)N1N=C2/C(=C/c3ccco3)CCCC2C1c1ccco1 (stereo not given) | -15% | 28µM* | -22% | 0 | -21%
O=C(Nc1cc(C(F)(F)F)cc(C(F)(F)F)c1)c1cc(Cl)ccc1O | . | . | . | . | -5%
Cc1ccc(S(=O)(=O)N2CCCN(S(=O)(=O)c3ccc(C)c(C)c3)CC2)cc1C | -14% | 2.2µM* | 0% | 0 | -8%
CC1CC(C)(C)NC(=S)N1CCCC(=O)Nc1ccc2c(c1)OCCO2 (stereo not given) | 13µM* | -2% | -1% | -4 | -9%
COc1ccc(S(=O)(=O)Nc2cc(OC)cc3cccnc23)cc1 | . | . | . | . | -4%
O=C(Cc1cnn(-c2ccccc2)c1)c1ccc(O)c(O)c1O | 5.6µM* | 15% | -22% | 0 | -18%
COc1ccccc1NC(=O)CSc1nn2c(=O)c(C)nnc2s1 | 4% | -2% | -13% | 1 | -9%
COc1ccc2c(c1)O/C(=C\c1ccccc1C)C2=O | 13µM* | . | 0% | -3 | -5%
C1=C(c2cc3ccccc3cn2)CCCC1 | 10µM* | . | 9% | 1 | .
CCOc1ccc2nc(N3CCOCC3)nc(C)c2c1 | 4.5µM* | -4% | -9% | -1 | 232%
N#CCc1ccc(NS(=O)(=O)c2cccs2)cc1 | 6% | 18µM* | 3% | -2 | ?
Cc1cccc(OCCC(=O)NO)c1 | -4% | . | . | . | .
COc1cc(/C=C2\C(=O)N(c3cccc(C(=O)O)c3)N=C2C)ccc1OCc1ccccc1 | 7.1µM* | . | 16% | -1 | .
O=c1c2c3c(sc2ncn1Cc1ccc(F)cc1)CCC3 | 1% | 6% | -13% | 1 | 25µM*
CCOc1ccc(C2CC(=O)Nc3nc(SCc4ccccc4C)[nH]c(=O)c32)cc1OC (stereo not given) | . | . | . | . | -6%
CCn1nc(-c2ccccc2C)nc2c(=O)n(C)c(=O)nc1-2 | -78% | . | . | . | .
COc1cccc(NC(=O)c2ccccc2OCC(=O)Nc2ccc(Br)cc2)c1 | -9% | . | . | . | .
CN(C)/C(Cn1cncn1)=C1/N=C(c2c(F)cccc2F)OC1=O | -34% | 25µM* | 18% | -3 | -9%
SMILES | BRCA1 expr up | PKM2 activator | a7 integrin act | IL-2 act | Anesthetic bind
Cc1ccc(NC(=O)c2cc(N3C(=O)C=CC3=O)ccc2Cl)cc1C | -21% | 4µM* | -48% | -4 | -2%
O=C(Nc1nc(-c2ccc(Br)cc2)ns1)c1ccc(F)cc1 | . | . | . | . | 12%
Cc1ncc(C(=O)Nc2ccccc2)[nH]1 | 2.8µM* | . | -3% | 0 | .
CC(C)Oc1ccc(C(=O)NC2CCS(=O)(=O)C2)cc1 (stereo not given) | 0% | 0% | -13% | -1 | 1%
CCn1cc(S(=O)(=O)c2ccc(C)cc2)[nH]c1=O | -22% | 15% | -2% | -5 | 2%
NC(=O)c1c(NC(=O)c2ccncc2)sc2c1CCCC2 | 48% | -2% | 26% | -3 | -17%
O=C(NCCc1ccccc1)/C(=N\O)c1ccccc1 | 1.3µM* | -3% | -16% | -1 | -9%
CCCCn1cnc2c(SCc3ccccc3)nc(N)nc21 | 7.1µM* | . | -8% | -1 | .
Cn1cccc1C(=O)NC1CCCCCC1 | 10µM* | . | -34% | 0 | .
O=[N+]([O-])c1cc(Cl)ccc1NCCc1ccccn1 | ? | ? | ? | 0 | 6%
O=C(NCCc1ccccc1)C1CCC(=O)N1C1CCCC1 (stereo not given) | -5% | . | 10µM* | -4 | 7%
COc1ccc(CCNC(=O)c2cccn2C)cc1 | 2.8µM* | 3% | 0% | -1 | -8%
O=C(Cc1ccc(Br)cc1)N1CCCC1 | 45% | 1% | 31% | 2 | -16%
N#Cc1ccc(NCCc2ccccn2)c([N+](=O)[O-])c1 | 28% | 14µM* | 21% | 0 | -7%
CCOC(=O)N/N=C1/C[C@@H](O)[C@@H](O)[C@@H]2[C@@H]3C(=O)N(CC)C(=O)[C@H]3CC[C@@H]12 | . | . | . | . | 4%[15.3 µM]
COc1ccccc1NC(=O)c1[nH]c(C)c(C(C)=O)c1C | -36% | 7% | 15% | 0 | -2%
O=C(COc1ccc(Cl)cc1Cl)NNC(=S)NCc1ccco1 | 63% | 1% | -9% | 1 | -12%
Cc1ccc(CNC(=O)NC2CCCCC2)cc1 | 10µM* | -2% | -2% | 1 | -9%
CCn1nccc1C(=O)Nc1cc(Cl)ccc1Cl | 8% | -11% | 9% | 0 | -7%
COc1ccc(N2C(=O)c3ccccc3NC23CCCC3)cc1 | 6.3µM* | -8% | 14% | 0 | 0%
COc1ccc(-c2cc(C)nc3c(-c4ccc(OC)c(OC)c4)c(C)nn23)cc1 | . | . | . | . | -9%
CCN(CC)c1ccc(/C=C2\CCC(/C=N/NC(=O)c3ccc(=O)n(C)c3)=C2N2CCOCC2)cc1 | -55% | -1% | 0% | 71* | 1%
Cc1ccccc1CSCc1nc(N)nc(Nc2ccccc2C)n1 | 11µM* | -8% | 5% | 5 | 0%
COc1ccc(C2CC(=O)c3cc(-c4nc(-c5cccc([N+](=O)[O-])c5)cs4)c(=O)n(-c4ccc(C)c(C)c4)c3C2)cc1 (stereo not given) | . | . | . | . | 43%
S=C(Nc1ccccc1)c1ccccn1 | 10µM* | -15% | -59% | -1 | 0%
SMILES | BRCA1 expr up | PKM2 activator | a7 integrin act | IL-2 act | Anesthetic bind
C[N+]1(CC(=O)c2ccc(O)c(O)c2)CCOCC1 | 6% | . | . | . | .
COc1cc2c(cc1OC)/C(=C/C(=O)N1CCOCC1)NC(C)(C)C2 | -13% | 25µM* | -23% | -3 | 304%
CCOc1ccc(C(=O)c2cn(CC(=O)Nc3cc(OC)cc(OC)c3)c3ccc(F)cc3c2=O)cc1 | -40% | . | . | . | 2%
CC(C)c1ccc(C(=O)CSc2ncn[nH]2)cc1 | 14µM* | 2% | -2% | -3 | ?
Nc1c(-c2ccc3c(c2)OCCO3)oc2ccccc2c1=O | 2.5µM* | 0% | ? | -4 | -4%
O=[N+]([O-])c1ccc(/C=C/c2ccnc3ccccc23)cc1 | -22% | . | . | . | .
O=C(Nc1ccc(C(F)(F)F)cc1Cl)c1ccc(Cn2cc(Br)cn2)o1 | 0% | 28µM* | 21% | 0 | ?
O=c1c2ccccc2nnn1CSc1nnc2ccccn12 | 5.6µM* | -9% | 13% | 0 | -14%
CCOc1ccc(N(CC(=O)Nc2cc(C)cc(C)c2)S(C)(=O)=O)cc1 | 13µM* | . | -4% | 2 | -17%
